Active and inactive are the calls of the source. Unless noted, the rule behind the calls is not given here.
Assays:
[1] = A549 cell viability effects, profiling panel, calcein-AM fluorescence, 48 h, basal (AID 1162); details: higher = more signal; note: test concentration not given here
[2] = adipocyte viability effects, profiling panel, cell-based, 3T3-L1 adipocytes, calcein-AM fluorescence, 48 h, basal (AID 1163); details: 3T3-L1 adipocytes viability, higher = more signal; note: test concentration not given here
[3] = HepG2 cell viability effects, profiling panel, calcein-AM fluorescence, 48 h, basal (AID 1164); details: higher = more signal; note: test concentration not given here
[4] = MM1S cell viability effects, profiling panel, calcein-AM fluorescence, 48 h, basal (AID 1165); details: higher = more signal;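 note: viability of MM1S multiple myeloma cells under basal unstimulated conditions; test concentration not given here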
[5] = basal RPMI8226 viability, no added stimulus, profiling panel, cell-based, calcein-AM fluorescence, 48 h, PK04 Diversity Set (AID 1166); details: RPMI8226 myeloma viability, higher = more signal;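 note: cells grown under basal conditions without added stimulus; test concentration not given here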
[6] = basal HepG2 mitochondrial membrane potential changes, profiling panel, cell-based, JC-1 fluorescence, 24 h, 100 nL compound (AID 1167); details: higher = more signal; note: test concentration not given here
[7] = basal 3T3-L1 adipocyte mitochondrial potential changes, profiling panel, cell-based, JC-1 fluorescence, 3T3-L1 adipocytes, 24 h, 100 nL compound (AID 1168); details: JC-1 mitochondrial fluorescence, higher = more signal, called active from +8 up or from −8 down; note: test concentration not given here
[8] = basal RPMI8226 mitochondrial membrane potential changes, profiling panel, cell-based, JC-1 fluorescence, 24 h, 100 nL compound (AID 1169); details: RPMI8226 myeloma, JC-1 mitochondrial potential fluorescence, higher = more signal; note: test concentration not given here
[9] = basal MM1S mitochondrial membrane potential changes, profiling panel, cell-based, JC-1 fluorescence, 24 h, 100 nL compound (AID 1170); details: higher = more signal; note: test concentration not given here
[10] = A549 lung cancer cell viability effects, profiling panel, resazurin fluorescence, 24 h, PK04 Diversity Set (AID 1171); details: higher = more signal, called active from +8 up or from −8 down; note: test concentration not given here
[11] = HepG2 liver cancer cell viability effects, profiling panel, resazurin fluorescence, 24 h, PK04 Diversity Set (AID 1172); details: higher = more signal; note: test concentration not given here
[12] = basal S. cerevisiae growth modulation, no modifier, primary screen, OD600, strain BY4716, 24 h, basal condition (AID 1173); details: OD600, 24 h, higher = more signal, called active from +8 up or from −8 down
[13] = MM1S myeloma cell viability, profiling panel, resazurin fluorescence, basal, 24 h, PK04 Diversity Set (AID 1174); details: higher = more signal, called active from +8 up or from −8 down;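 note: MM1S multiple myeloma cell line; test concentration not given here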
[14] = molecular target: Dihydroorotate dehydrogenase (quinone), mitochondrial (Plasmodium falciparum (isolate 3D7)) (UniProt Q08210); assay: PfDHODH enzyme inhibitors, primary screen, biochemical, C-terminal His tag, absorbance 600 nm (AID 1175); details: DCIP absorbance 600 nm, higher = more signal, called active from +8 up or from −8 down;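 note: recombinant parasite enzyme with a five histidine tag at its C terminus; test concentration not given here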
Chain of Dihydroorotate dehydrogenase (quinone), mitochondrial (Plasmodium falciparum (isolate 3D7)) (Q08210 whole entry, looked up): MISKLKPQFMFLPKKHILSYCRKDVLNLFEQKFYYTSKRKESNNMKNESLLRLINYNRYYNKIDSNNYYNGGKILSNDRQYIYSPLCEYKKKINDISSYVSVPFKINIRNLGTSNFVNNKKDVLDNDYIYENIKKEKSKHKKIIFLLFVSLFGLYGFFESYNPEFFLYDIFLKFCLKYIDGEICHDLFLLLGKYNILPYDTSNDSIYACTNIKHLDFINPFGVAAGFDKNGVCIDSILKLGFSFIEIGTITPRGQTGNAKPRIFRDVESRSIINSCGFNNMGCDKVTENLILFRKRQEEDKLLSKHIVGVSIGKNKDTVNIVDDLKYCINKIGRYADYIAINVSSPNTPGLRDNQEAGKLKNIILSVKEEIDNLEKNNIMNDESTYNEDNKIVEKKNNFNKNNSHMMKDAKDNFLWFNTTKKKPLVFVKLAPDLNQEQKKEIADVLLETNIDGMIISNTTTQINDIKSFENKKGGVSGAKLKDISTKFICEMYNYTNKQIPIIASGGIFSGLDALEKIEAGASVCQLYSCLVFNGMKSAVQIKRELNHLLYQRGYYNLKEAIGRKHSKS

[15] = P. aeruginosa biofilm formation inhibitors, primary screen, strain PAO1, LB-PBS medium, absorbance 600 nm (AID 1176); note: test concentration not given here; details: P. aeruginosa PAO1 growth/biofilm, A600, 12 h; higher = more signal
[16] = S. cerevisiae RM11-1a growth modifiers, primary screen, strain RM11-1a, OD600, basal, 24 h (AID 1177); details: OD600, 24 h, higher = more signal, called active from +8 up or from −8 down;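 note: cultures grown under basal conditions with no added stressor; test concentration not given here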
[17] = E. coli acrAB mutant growth effects, primary screen, E. coli filamentation inducers, strain DRC39, OD650, 24 h (AID 1178); details: higher = more signal, called active from +8 up or from −8 down;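 note: growth measured as culture turbidity by optical density at 650 nm; test concentration not given here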
[18] = E. coli acrAB mutant growth effects, primary screen, E. coli filamentation inducers, strain DRC39, OD650, 48 h (AID 1179);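 note: screen aims at cell division blockers that make cells filament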; details: E. coli DRC39 delta-acrAB growth, higher = more signal, called active from +8 up or from −8 down
[19] = RPMI8226 myeloma cell viability, profiling panel, resazurin fluorescence, basal, 24 h, PK04 Diversity Set (AID 1180); details: higher = more signal;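 note: RPMI8826 multiple myeloma cell line at 5000 cells per well; test concentration not given here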
[20] = molecular target: E3 ubiquitin-protein ligase XIAP (Homo sapiens) (UniProt P98170); assay: XIAP binders, primary screen, biophysical, small-molecule microarray, fluorescence 635 nm (AID 1181); details: small-molecule microarray binding, higher = more signal;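 note: score merges 667 nm emission and signal to noise over triplicate slides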
Chain of E3 ubiquitin-protein ligase XIAP (Homo sapiens) (P98170 whole entry, looked up): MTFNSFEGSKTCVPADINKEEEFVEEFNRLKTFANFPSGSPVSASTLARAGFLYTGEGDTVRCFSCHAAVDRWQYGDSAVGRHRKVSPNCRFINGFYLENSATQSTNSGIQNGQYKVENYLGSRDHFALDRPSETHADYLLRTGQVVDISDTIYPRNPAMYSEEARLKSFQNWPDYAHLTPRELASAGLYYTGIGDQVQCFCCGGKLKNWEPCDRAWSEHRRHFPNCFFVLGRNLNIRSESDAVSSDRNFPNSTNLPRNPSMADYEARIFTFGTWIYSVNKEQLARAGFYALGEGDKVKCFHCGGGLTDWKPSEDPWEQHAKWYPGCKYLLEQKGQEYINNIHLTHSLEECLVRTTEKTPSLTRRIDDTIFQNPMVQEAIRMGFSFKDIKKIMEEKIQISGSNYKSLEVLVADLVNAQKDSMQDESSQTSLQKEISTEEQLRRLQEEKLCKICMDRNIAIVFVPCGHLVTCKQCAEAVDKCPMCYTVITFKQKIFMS

SMILES	z-score [1]	z-score [2]	z-score [3]	z-score [4]	z-score [5]	z-score [6]	z-score [7]	z-score [8]	z-score [9]	z-score [10]	z-score [11]	z-score [12]	z-score [13]	composite z-score [14]	z-score [15]	z-score [16]	z-score [17]	z-score [18]	z-score [19]	composite z-score [20]
CC(C)Cc1ccc(CN2CC[C@@H](N)C2)cc1	-0.336	0.202	-0.375	-3.15	-1.65	2.5	-0.559 (inactive)	-0.502	-2.86	3.36 (inactive)	1.51	-12.8 (active)	-1.49 (inactive)	4.28 (inactive)	-0.271 (inactive)	-0.0782 (inactive)	1.47 (inactive)	0.611 (inactive)	-0.681	-0.269
CC(C)NC(=O)[C@@]1(Cc2ccccc2I)c2ccccc2C(=O)N(Cc2ccccc2Cl)[C@H]1c1ccc(CO)cc1	-0.271	0.0063	0.768	-1.59	-2.03	-0.274	0.131 (inactive)	0.0101	-0.756	0.0211 (inactive)	-0.344	-0.673 (inactive)	0.179 (inactive)	0.0754 (inactive)	-0.103 (inactive)	0.818 (inactive)	0.107 (inactive)	-0.706 (inactive)	-0.0558	0.0049
COCCOC(=O)N1C(=O)[C@@]2(c3ccccc31)[C@H](C(N)=O)[C@H]1C(=O)O[C@H](c3ccccc3)[C@H](c3ccccc3)N1[C@@H]2c1ccc(O)cc1	0.75	-0.0824	1.51	0.84	0.248	-0.244	0.571 (inactive)	-0.795	0.119	-1.37 (inactive)	-0.755	-0.494 (inactive)	-0.593 (inactive)	-0.294 (inactive)	0.806 (inactive)	0.275 (inactive)	0.396 (inactive)	0.787 (inactive)	-1.01	0.175
COCCCNC(=O)[C@@]1(CCS(=O)(=O)c2ccccc2)N=C(c2ccc(OCCCO)cc2)O[C@H]1c1ccccc1N=[N+]=[N-]	-0.196	2.02	-0.43	0.0021	-2.28	0.4	-0.636 (inactive)	-0.938	-1.2	1.36 (inactive)	0.531	-0.865 (inactive)	-0.368 (inactive)	-0.396 (inactive)	-0.385 (inactive)	-0.488 (inactive)	1.28 (inactive)	0.863 (inactive)	-0.264	-0.005
COC(=O)[C@]1(CCC(=O)OC(C)(C)C)N=C(c2ccc(OCCCO)cc2)O[C@@H]1c1ccccc1	-1.32	0.899	-1.08	-3.43	-3.1	-2.23	-0.205 (inactive)	-0.734	0.903	-1.99 (inactive)	-0.134	-0.761 (inactive)	-0.671 (inactive)	-0.134 (inactive)	0.438 (inactive)	0.504 (inactive)	3.37 (inactive)	0.648 (inactive)	-1.47	0.153
C=CCOC(=O)[C@H]1[C@@H]2C(=O)O[C@@H](c3ccccc3)[C@@H](c3ccccc3)N2[C@@H](c2ccc(OCCOC(=O)[C@H]3C[C@H]4C(=O)N[C@@H](CCCCN(C)C)C(=O)N4[C@H]3c3cccc(OCCO)c3)cc2)[C@]12C(=O)Nc1ccc(I)cc12	-0.226	-0.512	1.22	-2.14	-1.82	-1.92	-1.13 (inactive)	-0.157	-0.465	0.477 (inactive)	-0.0574	0.626 (inactive)	-0.865 (inactive)	1.71 (inactive)	0.808 (inactive)	1.75 (inactive)	-0.548 (inactive)	-1.02 (inactive)	-0.316	0.194
C=C[C@H](C)[C@@H](OC(=O)Nc1ccc(SC)cc1)c1ccc(O)c2ccccc12	-0.89	0.0148	-1.87	-2.68	-4.27	-3.23	-0.475 (inactive)	-0.934	-1.59	-0.774 (inactive)	-0.752	-18.2 (active)	-3.78 (inactive)	-1.84 (inactive)	0.908 (inactive)	-5.28 (inactive)	-0.33 (inactive)	-0.638 (inactive)	-3	-0.258
O=C1O[C@@H](c2ccccc2)[C@@H](c2ccccc2)N2[C@@H](c3ccccc3OCCO)[C@]3(C(=O)Nc4ccccc43)[C@@H](C(=O)O)[C@H]12	-0.796	0.266	0.045	-2.64	0.0803	0.249	-0.742 (inactive)	0.649	0.554	0.362 (inactive)	-0.0985	-2.46 (inactive)	0.19 (inactive)	-0.487 (inactive)	0.986 (inactive)	0.324 (inactive)	-0.582 (inactive)	-0.76 (inactive)	0.125	0.0755
C=C(C)[C@@H]1CC=C(C(O)C2C=CC3C(=O)NC(=O)C3N2Nc2ccc(Cl)cc2Cl)CC1 (stereo not given in full)	-3.8	0.641	-3.88	-3.71	-3.89	-3.7	-0.432 (inactive)	-0.934	-0.944	-2.76 (inactive)	-3.18	-5.07 (inactive)	-2.94 (inactive)	0.512 (inactive)	0.875 (inactive)	1.11 (inactive)	-0.761 (inactive)	-1.29 (inactive)	-2.54	-0.0655
